A selection: hits, their analogues and other compounds. The true share with any hit is near 19%.
DT40 TDP1 no CPT – qHTS for Inhibitors of human tyrosyl-DNA phosphodiesterase 1 (TDP1): qHTS in cells in absence of CPT | DT40 Tdp1-/- hTDP1 cells, no CPT, ATP luminescence, 48 h | Potency, µM (highest dose often 46.2 µM), for inactives: top-dose activity change, negative = growth inhibition, most hits filed as inhibitors | actives 15% (n = 420,000) | AID 686978, 2013; further: potency means the concentration at half of the fitted maximal effect; nearly all actives have a fitted effect of over 55% in size
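No-CPT arm: Tdp1-/-;hTDP1 DT40 cells (400/well) plus compounds, incubated ≥48 hr at 37 °C. Readout CellTiter-Glo luminescence.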
HT1080-NT tox – kills 2HG-producing HT-1080-NT fibrosarcoma cells. HT-1080-NT fibrosarcoma viability, CellTiter-Glo ATP luminescence, 48 h. Potency, µM (top dose mostly 46.1 µM), without a hit: at the top dose activity, negative = less viability, usual class: cytotoxic. actives 1.6% (n = 360,000);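 further: NT is the 2HG producing partner of a matched IDH1 knockdown line; potency means the concentration at half of the fitted maximal effect; 0% = DMSO-treated cells and -100% = media-only wells without cells; nearly all actives have a fitted effect of over 55% in size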
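Toxicity toward the 2HG-producing NT line was scored as %Activity, normalised to DMSO and no-cell wells, from CellTiter-Glo luminescence after 48 hours' treatment.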
ELG1 repair inh – ELG1-dependent DNA repair inhibition | actives 2.3% (n = 330,000) | AID 504467 | Potency, µM (top dose mostly 46.1 µM), for the others: at the highest dose activity change, negative = inhibition, hits mostly inhibitors | HEK293T ELG1-luciferase reporter, luminescence, 16 h; DNA damage induced by 5-fluorouridine; further: potency means the concentration at half of the fitted maximal effect; nearly all actives have a fitted effect of over 55% in size
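Overnight (16 hr) co-exposure of 2,000 cells/well to 5-fluorouridine and compound at 37 °C preceded detection. Luciferase was quantified via ONE-Glo luminescence; loss of signal denotes inhibition.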
HT1080 IDH1KD tx – HT-1080 IDH1 knockdown cell toxicity (counter line). HT-1080 IDH1 knockdown viability, ATP luminescence, 48 h. Potency, µM (top dose mostly 46.1 µM), without a hit: at the top dose activity, negative = toxicity, actives largely listed as cytotoxic. actives 2% (n = 360,000). AID 686971;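 further: potency means the concentration at half of the fitted maximal effect; 0% = DMSO wells and -100% = cell-free medium wells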
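% activity derives from luminescence (CellTiter-Glo), normalised to DMSO and no-cell wells. HT-1080-IDH1KD cells, 750/well, had 48 h compound exposure at 37 °C.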
DT40 TDP1 CPT – DT40-hTDP1 cell growth loss with CPT; Potency, µM (top dose mostly 46.2 µM), for inactives: top-dose activity change, negative = growth inhibition, actives largely listed as inhibitors; chicken DT40 Tdp1-/-;hTDP1 cells + 20 nM CPT, ATP luminescence, 48 h; actives 12% (n = 420,000); AID 686979; further: potency means the concentration at half of the fitted maximal effect; nearly all actives have a fitted effect of over 55% in size
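Chicken DT40 Tdp1-/- cells complemented with human TDP1, 400 cells/well, exposed to compounds plus 20 nM camptothecin for at least 48 h at 37 C; viability read as ATP content by CellTiter-Glo luminescence.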
IL-1B inflam inh – inflammasome signaling inhibition, IL-1 beta readout; THP-1 LPS/ATP IL-1B secretion, AlphaLISA, 16 h; hits give low values; activity change, % at 57.5 µM; actives 4.7% (n = 360,000); AID 743279; in the data active means activity change below about -50%; inconclusive means mostly about -30% to -49%
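THP-1 cells pretreated 1 hr with compounds (up to 57.5 uM final), then stimulated with LPS (250 ng/mL final) plus ATP (1.25 mM final); secreted IL-1B measured by AlphaLISA after 16 hr, decreased signal indicating inhibition.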
An asterisk follows results filed as active. Unless noted, the call rests on the fitted dose curve; in most records, active means well fitted curve in the direction sought with a large enough effect; inconclusive means small, poorly fitted or top-dose-only effect, or another doubt; inactive means no such curve, though single readings can be large; an effect the other way counts as inactive or inconclusive. Unless noted, on the % scale 0 is the no-effect control and ±100 the full control effect.

Results for Cc1ccc(NC(=O)CSc2nnc(CNC(=O)c3ccco3)n2C)cc1 ?
DT40 TDP1 no CPT: -29%; HT1080-NT tox: -16%; ELG1 repair inh: 12%; HT1080 IDH1KD tx: -12%; DT40 TDP1 CPT: -15%; IL-1B inflam inh: 23

Results for CCOc1cccc(=O)c2c(C)n(C)c(C)c12 ?
DT40 TDP1 no CPT: inconclusive; HT1080-NT tox: 8%; ELG1 repair inh: -22%; HT1080 IDH1KD tx: 2%; DT40 TDP1 CPT: -45%; IL-1B inflam inh: 1

How did COc1ccc(Cc2c(C(C)(C)C)nc3c(C)cc(Br)cn23)c(C)c1 do in these assays?
DT40 TDP1 no CPT: 23µM*; HT1080-NT tox: -19%; HT1080 IDH1KD tx: -28%; DT40 TDP1 CPT: 18µM*; IL-1B inflam inh: 0

How did Cc1nc(S(=O)(=O)c2ccc(Cl)cc2)c(NCc2ccccc2)o1 do in these assays?
DT40 TDP1 no CPT: inconclusive; HT1080-NT tox: 14%; ELG1 repair inh: -10%; HT1080 IDH1KD tx: 7%; DT40 TDP1 CPT: inconclusive; IL-1B inflam inh: 4

Results for CCOc1ccc(NC(=O)C2Cc3ccccc3N2C(=O)c2ccccc2)cc1 (centres undefined) ?
DT40 TDP1 no CPT: 21µM*; DT40 TDP1 CPT: 23µM*

How did CN(C)C(=O)c1cccc(-c2cccc(-c3nc(C(=O)NCc4ccccc4)cc4c3[C@@H](CCO)N(S(=O)C(C)(C)C)C4)c2)c1 (some centres undefined) do in these assays?
DT40 TDP1 no CPT: 15µM*; HT1080-NT tox: inconclusive; HT1080 IDH1KD tx: inconclusive; DT40 TDP1 CPT: 18µM*; IL-1B inflam inh: -55*

What do the screens show for `Nc1nc(CSc2nnnn2-c2ccccc2)nc(N2CCCc3ccccc32)n1`?
DT40 TDP1 no CPT: inconclusive; HT1080-NT tox: inconclusive; ELG1 repair inh: 16µM*; HT1080 IDH1KD tx: -23%; DT40 TDP1 CPT: inconclusive; IL-1B inflam inh: inconclusive

What do the screens show for `NC1C(N)C(N)C1N` (centres undefined)?
DT40 TDP1 no CPT: -14%; HT1080-NT tox: 9%; HT1080 IDH1KD tx: 4%; DT40 TDP1 CPT: 8%

How did COCCCNC(=S)N/N=C/c1ccccc1O do in these assays?
DT40 TDP1 no CPT: 0.58µM*; HT1080-NT tox: -2%; ELG1 repair inh: inconclusive; HT1080 IDH1KD tx: -6%; DT40 TDP1 CPT: 2.6µM*; IL-1B inflam inh: 4

What do the screens show for `CCOC(=O)C1Oc2ccccc2C(c2ccc(C)cc2)=C1C(=O)OC` (centres undefined)?
DT40 TDP1 no CPT: inconclusive; HT1080-NT tox: -1%; ELG1 repair inh: -5%; HT1080 IDH1KD tx: 2%; DT40 TDP1 CPT: inconclusive; IL-1B inflam inh: 56

What do the screens show for `COc1ccc(Nc2nccc(-c3cccc(N)c3)n2)cc1`?
DT40 TDP1 no CPT: inconclusive; HT1080-NT tox: inconclusive; ELG1 repair inh: inconclusive; HT1080 IDH1KD tx: inconclusive; DT40 TDP1 CPT: inconclusive; IL-1B inflam inh: -87*

What do the screens show for `COc1cc(OC)c(N2CC(C(=O)Nc3cccc(C(=O)NC4CC4)c3)CC2=O)cc1Cl` (centres undefined)?
DT40 TDP1 no CPT: inconclusive; HT1080-NT tox: 4%; ELG1 repair inh: -7%; HT1080 IDH1KD tx: 0%; DT40 TDP1 CPT: 13%; IL-1B inflam inh: 0

How did CCOC(=O)c1cc(S(=O)(=O)Nc2ccc(OC(F)(F)F)cc2)[nH]n1 do in these assays?
DT40 TDP1 no CPT: -15%; DT40 TDP1 CPT: -29%

How did COc1ccc(-c2onc(C)c2C)cc1S(=O)(=O)Nc1cc(Cl)ccc1C do in these assays?
DT40 TDP1 no CPT: 3.7µM*; DT40 TDP1 CPT: 3.7µM*

How did COc1ccc(S(=O)(=O)NNc2nc(C)cc(C)n2)cc1Br do in these assays?
DT40 TDP1 no CPT: -1%; HT1080-NT tox: 9%; ELG1 repair inh: 4%; HT1080 IDH1KD tx: 4%; DT40 TDP1 CPT: 3%; IL-1B inflam inh: 41

What do the screens show for `CSc1nc(Cl)c(Cc2ccc(OC(C)C)cc2)c(N(C)C)n1`?
DT40 TDP1 no CPT: 16µM*; HT1080-NT tox: 0%; ELG1 repair inh: inconclusive; HT1080 IDH1KD tx: -3%; DT40 TDP1 CPT: inconclusive; IL-1B inflam inh: 5

How did CCn1c(=O)c2c(nc3n2CCN3c2ccc(OC)cc2)n(C)c1=O do in these assays?
DT40 TDP1 no CPT: -10%; DT40 TDP1 CPT: inconclusive

How did CCOC(=O)c1c(Nc2ccc(F)cc2)nnc(-c2ccccc2)c1-c1ccccc1 do in these assays?
DT40 TDP1 no CPT: 18µM*; DT40 TDP1 CPT: 23µM*

Results for COc1ccc(N2C[C@H](CSC)[C@@H](CC(=O)Nc3ccc(Br)cc3)C2=O)cc1 ?
DT40 TDP1 no CPT: 21µM*; HT1080-NT tox: -14%; HT1080 IDH1KD tx: -25%; DT40 TDP1 CPT: inconclusive; IL-1B inflam inh: -23

Results for Cc1ccc(F)c([C@H]2[C@H]3C=CC[C@@H](C)[C@@H]3C(=O)N2Cc2ccccc2)c1 ?
DT40 TDP1 no CPT: inconclusive; HT1080-NT tox: -2%; ELG1 repair inh: 1%; HT1080 IDH1KD tx: -17%; DT40 TDP1 CPT: inconclusive; IL-1B inflam inh: 91

Results for O=C(NC1CCCCC1)C(c1ccco1)N(CCc1ccccc1)C(=O)C(F)(F)F (centres undefined) ?
DT40 TDP1 no CPT: 23µM*; HT1080-NT tox: 0%; ELG1 repair inh: -1%; HT1080 IDH1KD tx: -15%; DT40 TDP1 CPT: 23µM*; IL-1B inflam inh: 17

How did CCc1cccc(NC(=O)CNS(=O)(=O)c2ccc3nc(C)sc3c2)c1 do in these assays?
DT40 TDP1 no CPT: -29%; DT40 TDP1 CPT: -6%

How did Cc1cccc(NC(=O)CN(C)C(=O)c2ccc(N3CCCCCC3)c([N+](=O)[O-])c2)c1C do in these assays?
DT40 TDP1 no CPT: 18µM*; HT1080-NT tox: -29%; ELG1 repair inh: inconclusive; HT1080 IDH1KD tx: -13%; DT40 TDP1 CPT: 23µM*; IL-1B inflam inh: -26

How did CCOC(=O)CCN(C(=O)Nc1ccccc1)C1CCCCC1 do in these assays?
DT40 TDP1 no CPT: -8%; HT1080-NT tox: -6%; HT1080 IDH1KD tx: -3%; DT40 TDP1 CPT: 3%; IL-1B inflam inh: -6

High-throughput results (PubChem)
